# Records with an inconclusive call do not appear. A call without a number means that no potency is given here. The source made the active and inactive calls. Calls follow the shape of the dose curve; as a rule, active = well fitted inhibition curve with a large enough effect; inconclusive = small, poorly fitted or top-dose-only effect; inactive = no such curve, though single readings can be large or run the other way.
# Test: Counterscreen qHTS for Identification of Calcium Integrin Binding Protein 1 (CIB1) Competitor
# Details: series mostly up to 114 µM
# Summary of the method: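 Counterscreen FP assay: CIB1-GST 1 uM in 5 mM HEPES pH 7.4, 125 mM NaCl, 5 mM CaCl2, 0.01% Tween20, with compounds up to 114 uM for 15 min, then 100 nM FITC-labelled scrambled peptide, 15 min, polarization read ex 480/em 540.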
# Potency is read from the fitted curve at half-maximal effect.
row,SMILES,Potency
1,COC(=O)c1ccc2c(c1)S(=O)(=O)N=C2Sc1cc(C)ccc1C,inactive
2,O=C1CCCC2=C1C(c1ccn[nH]1)N=C(Nc1nc3ccccc3o1)N2 (stereo not drawn),inactive
3,CN(C)CCN1C(=O)c2cccc3cc(N)cc(c23)C1=O,inactive
4,CCCCCCCCOc1ccccc1C(=O)Nc1ccc(C(=O)OCC[N+](C)(CC)CC)cc1,inactive
5,C=CCNc1oc(-c2cccc3ccccc23)nc1C#N,inactive
6,NC(=O)c1ccnc2c(O)cccc12,inactive
7,CCCC1CCN(C(=O)COC(=O)c2ccc(S(C)(=O)=O)c([N+](=O)[O-])c2)CC1,inactive
8,Cc1ccc(C(=O)NC(c2ccco2)c2cc(Cl)c3cccnc3c2O)cc1 (stereo not drawn),inactive
9,CC(=O)Nc1sc2c(c1-c1nc3ccccc3s1)CNC2,inactive
10,O=C1CCCC2=C1C1(CCOCC1)N=C(Nc1nc3ccccc3o1)N2,inactive
11,CC1(C)OB(c2ccc(O)c3ncc(N4CCNCC4)cc23)OC1(C)C,20 µM (active)
12,O=S(=O)(Nc1nccs1)c1ccc(NCc2cc(Cl)ccc2O)cc1,inactive
13,O=[N+]([O-])c1ccc(O)c2ncccc12,inactive

# — PubChem BioAssay AID1508619 (National Center for Advancing Translational Sciences (NCATS), 2020)
